Test results: the supplement of paper PMC10849652
Of roughly 7,900 targets only a part is listed; those with a hit were picked by preference. About 0.6% of all pairs of compound and target were hits.

compound: Cn1cncc1[C@@](N)(c1ccc(Cl)cc1)c1ccc2c(c1)c(-c1cccc(Cl)c1)cc(=O)n2C [tipifarnib]; experiment: log2 fold change, soluble protein after heating vs DMSO (PISA); higher = thermal stabilisation; K562 cells, 10 uM, 30 min; active = over 0.2 and 3.5 SD of the protein, either way, in both replicates (recomputed)
In short: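 Soluble protein was quantified by TMTpro 16plex LC-MS/MS after channel sums were equalised. It was obtained as the supernatant after 21,000xg for 90 min from pooled aliquots of K562 cells (2×10^6 cells/mL, 10 μM compound, 30 min) heated for 3 min across 48°C-58°C and extracted in PBS with 0.5% NP-40 at 4°C. Thermal stability values are relative to control samples and come from duplicates. They are given as log2 fold changes.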

Sequence of UniProt P20674 (P20674 whole entry, looked up): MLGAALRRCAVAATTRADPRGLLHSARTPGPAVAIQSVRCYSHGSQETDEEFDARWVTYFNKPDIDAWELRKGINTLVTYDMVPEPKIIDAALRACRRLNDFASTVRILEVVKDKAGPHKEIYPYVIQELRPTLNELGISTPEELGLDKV
Sequence of UniProt P35520 (P35520 whole entry, looked up): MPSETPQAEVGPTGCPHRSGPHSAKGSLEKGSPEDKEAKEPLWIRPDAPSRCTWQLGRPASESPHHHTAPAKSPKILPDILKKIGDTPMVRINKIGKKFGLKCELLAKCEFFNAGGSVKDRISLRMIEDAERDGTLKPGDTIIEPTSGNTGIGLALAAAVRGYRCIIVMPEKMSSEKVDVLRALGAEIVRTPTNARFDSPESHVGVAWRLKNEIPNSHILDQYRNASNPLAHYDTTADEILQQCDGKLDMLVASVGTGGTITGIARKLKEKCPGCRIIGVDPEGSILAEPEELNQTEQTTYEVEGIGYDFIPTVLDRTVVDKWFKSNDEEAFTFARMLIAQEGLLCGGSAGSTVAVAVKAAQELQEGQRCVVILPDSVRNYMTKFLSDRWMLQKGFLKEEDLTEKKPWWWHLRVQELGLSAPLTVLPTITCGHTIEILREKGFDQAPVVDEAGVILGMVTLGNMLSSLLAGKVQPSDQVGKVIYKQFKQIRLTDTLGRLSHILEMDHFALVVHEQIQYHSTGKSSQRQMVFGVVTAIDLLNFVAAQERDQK
Sequence of UniProt Q99627 (Q99627 whole entry, looked up): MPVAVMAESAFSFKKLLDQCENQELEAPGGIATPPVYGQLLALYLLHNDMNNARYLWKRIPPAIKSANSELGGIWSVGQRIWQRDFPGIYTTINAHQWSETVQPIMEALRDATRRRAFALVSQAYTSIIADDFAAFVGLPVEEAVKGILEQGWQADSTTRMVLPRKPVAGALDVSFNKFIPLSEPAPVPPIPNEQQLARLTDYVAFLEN
Sequence of UniProt Q00536 (Q00536 whole entry, looked up): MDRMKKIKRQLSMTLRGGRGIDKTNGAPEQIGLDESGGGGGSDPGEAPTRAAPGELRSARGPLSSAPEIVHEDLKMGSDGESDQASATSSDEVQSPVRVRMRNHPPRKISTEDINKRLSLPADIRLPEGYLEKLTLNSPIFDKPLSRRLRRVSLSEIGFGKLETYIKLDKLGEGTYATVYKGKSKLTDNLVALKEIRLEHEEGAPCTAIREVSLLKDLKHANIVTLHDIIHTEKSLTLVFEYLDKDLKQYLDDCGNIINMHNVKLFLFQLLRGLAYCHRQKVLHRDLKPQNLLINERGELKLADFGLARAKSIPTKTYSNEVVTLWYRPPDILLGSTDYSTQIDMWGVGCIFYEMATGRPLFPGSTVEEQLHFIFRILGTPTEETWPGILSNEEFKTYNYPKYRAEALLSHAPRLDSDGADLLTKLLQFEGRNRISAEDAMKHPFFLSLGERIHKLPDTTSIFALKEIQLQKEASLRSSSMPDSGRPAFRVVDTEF
Sequence of UniProt Q9Y3X0 (Q9Y3X0 whole entry, looked up): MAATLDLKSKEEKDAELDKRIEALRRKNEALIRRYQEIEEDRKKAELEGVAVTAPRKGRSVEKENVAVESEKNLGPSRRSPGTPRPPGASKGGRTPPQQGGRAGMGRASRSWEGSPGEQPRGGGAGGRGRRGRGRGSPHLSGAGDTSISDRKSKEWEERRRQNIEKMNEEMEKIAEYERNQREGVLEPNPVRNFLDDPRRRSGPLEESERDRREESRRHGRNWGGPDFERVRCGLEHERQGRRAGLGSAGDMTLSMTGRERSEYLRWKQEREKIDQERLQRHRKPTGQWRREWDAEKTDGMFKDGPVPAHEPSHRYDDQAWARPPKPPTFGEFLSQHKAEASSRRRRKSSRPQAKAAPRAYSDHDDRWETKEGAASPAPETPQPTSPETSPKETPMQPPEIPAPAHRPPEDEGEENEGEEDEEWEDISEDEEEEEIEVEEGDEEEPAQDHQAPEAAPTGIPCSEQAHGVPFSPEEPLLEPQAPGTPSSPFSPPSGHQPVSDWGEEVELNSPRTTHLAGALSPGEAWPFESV
Sequence of UniProt P21964 (P21964 whole entry, looked up): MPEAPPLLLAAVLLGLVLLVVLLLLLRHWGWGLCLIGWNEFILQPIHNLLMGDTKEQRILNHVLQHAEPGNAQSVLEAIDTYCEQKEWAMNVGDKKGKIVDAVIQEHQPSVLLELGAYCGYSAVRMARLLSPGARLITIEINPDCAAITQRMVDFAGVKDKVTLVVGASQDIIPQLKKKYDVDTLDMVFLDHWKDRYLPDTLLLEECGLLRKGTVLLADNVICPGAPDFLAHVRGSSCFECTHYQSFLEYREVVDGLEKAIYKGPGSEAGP
Sequence of UniProt Q8N1A6 (Q8N1A6 whole entry, looked up): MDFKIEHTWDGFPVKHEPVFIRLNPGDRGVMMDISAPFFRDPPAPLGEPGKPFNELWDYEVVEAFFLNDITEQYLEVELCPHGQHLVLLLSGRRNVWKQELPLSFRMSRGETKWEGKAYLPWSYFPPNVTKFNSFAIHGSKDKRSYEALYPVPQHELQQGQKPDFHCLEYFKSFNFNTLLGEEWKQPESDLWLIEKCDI
Sequence of UniProt P48509 (P48509 whole entry, looked up): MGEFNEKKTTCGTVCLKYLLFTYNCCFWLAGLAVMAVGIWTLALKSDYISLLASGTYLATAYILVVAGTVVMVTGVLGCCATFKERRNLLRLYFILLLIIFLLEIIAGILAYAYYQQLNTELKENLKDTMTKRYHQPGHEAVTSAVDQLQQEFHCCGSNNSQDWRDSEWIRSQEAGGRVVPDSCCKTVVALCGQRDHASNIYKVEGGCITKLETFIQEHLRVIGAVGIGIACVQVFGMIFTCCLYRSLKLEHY
Sequence of UniProt Q14839 (Q14839 whole entry, looked up): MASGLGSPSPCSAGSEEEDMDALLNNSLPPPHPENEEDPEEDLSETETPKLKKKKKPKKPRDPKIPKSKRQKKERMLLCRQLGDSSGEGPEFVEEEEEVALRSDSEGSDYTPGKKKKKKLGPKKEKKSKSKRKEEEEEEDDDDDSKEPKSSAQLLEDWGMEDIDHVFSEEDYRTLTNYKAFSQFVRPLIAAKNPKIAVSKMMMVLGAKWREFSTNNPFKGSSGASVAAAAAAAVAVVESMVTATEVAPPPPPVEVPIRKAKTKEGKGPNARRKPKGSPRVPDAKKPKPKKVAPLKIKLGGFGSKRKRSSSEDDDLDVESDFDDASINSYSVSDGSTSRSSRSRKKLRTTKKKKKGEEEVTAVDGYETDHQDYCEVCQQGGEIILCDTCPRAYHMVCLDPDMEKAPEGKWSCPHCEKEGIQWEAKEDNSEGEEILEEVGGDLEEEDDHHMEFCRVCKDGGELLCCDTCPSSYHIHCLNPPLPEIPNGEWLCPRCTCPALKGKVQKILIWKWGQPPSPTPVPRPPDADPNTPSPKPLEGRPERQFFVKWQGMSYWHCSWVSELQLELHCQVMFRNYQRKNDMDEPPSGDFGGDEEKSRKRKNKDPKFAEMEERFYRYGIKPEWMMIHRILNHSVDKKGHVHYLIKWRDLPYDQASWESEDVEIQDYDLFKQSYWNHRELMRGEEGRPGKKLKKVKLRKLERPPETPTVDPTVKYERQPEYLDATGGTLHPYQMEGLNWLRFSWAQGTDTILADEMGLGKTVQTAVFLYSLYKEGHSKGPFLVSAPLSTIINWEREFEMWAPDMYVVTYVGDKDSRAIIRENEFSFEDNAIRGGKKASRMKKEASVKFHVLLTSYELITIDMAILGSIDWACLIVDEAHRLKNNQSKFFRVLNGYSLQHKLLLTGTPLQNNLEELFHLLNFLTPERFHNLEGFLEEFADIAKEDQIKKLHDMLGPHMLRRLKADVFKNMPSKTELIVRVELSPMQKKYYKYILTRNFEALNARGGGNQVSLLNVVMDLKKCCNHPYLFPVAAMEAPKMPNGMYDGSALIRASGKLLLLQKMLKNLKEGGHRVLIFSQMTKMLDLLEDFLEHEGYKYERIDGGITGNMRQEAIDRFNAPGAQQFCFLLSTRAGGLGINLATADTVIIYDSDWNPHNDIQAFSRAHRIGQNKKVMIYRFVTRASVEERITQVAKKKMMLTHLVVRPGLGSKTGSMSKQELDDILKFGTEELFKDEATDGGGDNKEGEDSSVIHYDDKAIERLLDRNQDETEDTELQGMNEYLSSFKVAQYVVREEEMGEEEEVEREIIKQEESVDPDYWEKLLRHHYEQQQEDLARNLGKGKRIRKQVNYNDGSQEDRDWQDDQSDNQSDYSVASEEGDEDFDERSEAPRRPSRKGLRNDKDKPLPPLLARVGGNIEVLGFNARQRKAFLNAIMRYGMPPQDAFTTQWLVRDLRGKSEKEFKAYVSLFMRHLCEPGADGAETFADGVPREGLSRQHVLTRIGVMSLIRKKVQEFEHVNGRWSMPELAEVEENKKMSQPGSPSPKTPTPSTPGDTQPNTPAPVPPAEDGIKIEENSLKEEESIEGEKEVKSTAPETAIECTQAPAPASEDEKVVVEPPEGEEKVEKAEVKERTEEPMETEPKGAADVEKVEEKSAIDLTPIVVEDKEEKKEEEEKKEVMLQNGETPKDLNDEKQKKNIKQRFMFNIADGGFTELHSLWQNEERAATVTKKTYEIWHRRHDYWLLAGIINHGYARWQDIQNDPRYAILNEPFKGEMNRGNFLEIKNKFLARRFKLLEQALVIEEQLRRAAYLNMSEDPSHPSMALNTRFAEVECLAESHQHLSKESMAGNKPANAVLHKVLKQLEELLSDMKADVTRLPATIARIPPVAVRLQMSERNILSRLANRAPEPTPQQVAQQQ
Sequence of UniProt Q9Y6H1 (Q9Y6H1 whole entry, looked up): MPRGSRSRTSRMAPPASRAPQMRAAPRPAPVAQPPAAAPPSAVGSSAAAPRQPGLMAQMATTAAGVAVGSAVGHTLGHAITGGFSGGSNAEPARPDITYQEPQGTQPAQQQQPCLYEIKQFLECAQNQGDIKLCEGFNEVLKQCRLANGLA
Sequence of UniProt P83916 (P83916 whole entry, looked up): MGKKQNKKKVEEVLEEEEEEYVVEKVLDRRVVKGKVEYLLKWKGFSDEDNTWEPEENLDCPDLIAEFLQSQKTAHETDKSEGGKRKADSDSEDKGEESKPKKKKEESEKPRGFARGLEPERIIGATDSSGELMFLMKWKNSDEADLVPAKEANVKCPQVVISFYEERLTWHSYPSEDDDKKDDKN

Target | log2 fold change
CD151 (UniProt P48509) | -0.076 (inactive)
CBX1 (UniProt P83916) | -0.039 (inactive)
CHCHD2 (UniProt Q9Y6H1) | -0.06 (inactive)
CCNK isoform 4 (UniProt O75909) | 0.096 (inactive)
CBR1 (UniProt P16152) | -0.044 (inactive)
CASP2 (UniProt P42575) | -0.118 (inactive)
COCH (UniProt O43405) | 0.07 (inactive)
CTBS (UniProt Q01459) | 0.091 (inactive)
CDKN2AIP (UniProt Q9NXV6) | 0.046 (inactive)
CBS (UniProt P35520) | -0.023 (inactive)
COMT (UniProt P21964) | 0.002 (inactive)
CCDC9 (UniProt Q9Y3X0) | -0.004 (inactive)
CHD4 isoform 2 (UniProt Q14839) | -0.083 (inactive)
COX5A (UniProt P20674) | 0.103 (inactive)
CLCN3 (UniProt P51790) | 0.015 (inactive)
C4A (UniProt P0C0L4) | -0.087 (inactive)
CCAR2 isoform 2 (UniProt Q8N163) | 0.011 (inactive)
COPS4 (UniProt Q9BT78) | -0.012 (inactive)
CDK16 isoform 2 (UniProt Q00536) | -0.072 (inactive)
COPS3 (UniProt Q9UNS2) | 0.004 (inactive)
C4orf33 (UniProt Q8N1A6) | -0.007 (inactive)
COPS8 (UniProt Q99627) | -0.017 (inactive)
CDK5RAP3 isoform 4 (UniProt Q96JB5) | -0.052 (inactive)
